# Source: PubChem (several laboratories)
# In the library only some 3.7% were active in any assay of this set; here they are far more common.
# TIM10 inh – growth inhibitors of TIM10 yeast strain; S. cerevisiae TIM10 strain growth, BacTiter-Glo luminescence, 24 h; inhibition, % at 10 µM; actives 1.4% (n = 330,000); AID 463195;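 active = inhibition of 40% or more at the single tested concentration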;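 note: wild-type TIM10 isogenic control strain grown at permissive 25 °C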
# tim23-1 inh – growth inhibitors of tim23-1 mutant yeast; S. cerevisiae tim23-1 growth, BacTiter-Glo luminescence, 24 h; inhibition, % at 20 µM; actives 1.3% (n = 330,000); AID 463212;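 active = growth inhibition of the mutant yeast at or above 50%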;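 note: temperature-sensitive mutant grown at 25 °C; plate controls were DMSO-treated mutant yeast for no effect and medium wells lacking yeast for full effect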
# PfHsp90 set2 – growth inhibition of yeast expressing Plasmodium Hsp90. actives 0.32% (n = 310,000). S. cerevisiae expressing PfHsp90, BacTiter-Glo ATP, 48 h; yeast lacking PDR1 and PDR3 efflux regulators. AID 504621. inhibition, % at 9.4 µM;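 active = every replicate shows inhibition above about 80%, whatever the replicate mean, limit read from the data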;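 note: 0% = DMSO neutral controls and 100% = 20 µM radicicol positive controls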
# NALP3 yeast inh – inhibitors of NALP3 inflammasome in yeast; Yeast reconstituted NLRP3/ASC/caspase-1, beta-gal luminescence, 24 h; inhibition, % at 10 µM; actives 0.39% (n = 330,000); AID 2825;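 active = inhibition of 50% or more; inactive = inhibition below 50%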;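 note: plate controls were induced DMSO wells for no effect and uninduced yeast grown without galactose for full effect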
# tim10-1 inh – growth inhibitors of tim10-1 mutant yeast | S. cerevisiae tim10-1 ts strain growth, BacTiter-Glo, 24 h | actives 2.2% (n = 330,000) | inhibition, % at 20 µM;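 active = inhibition of at least 40%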;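 note: mutant grown at 25 °C; 0% = DMSO wells with yeast and 100% = wells holding no yeast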
# TIM10 conf – confirmation of TIM10 yeast growth inhibitors; AID 463215; shares compounds with TIM10 inh; actives 63% (n = 4,600); S. cerevisiae tim10 strain growth, BacTiter-Glo luminescence, 24 h; inhibition, % at 10 µM;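 active = inhibition of yeast growth at or above a set limit in either of two replicates at 10 µM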;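 note: this counterscreen used the strain with wild-type TIM10; 0% = yeast with DMSO and 100% = medium wells lacking yeast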
# Active calls of the source: *; / = not tested or not shown.
SMILES,TIM10 inh,tim23-1 inh,PfHsp90 set2,NALP3 yeast inh,tim10-1 inh,TIM10 conf
Cc1ccc([N+](=O)[O-])cc1N=Nc1c(C)[nH]n(C(N)=S)c1=O,43*,27,1,24,30,34*
O=C(Nc1ccc(S(=O)(=O)N2CCCCCC2)cc1)c1ccco1,48*,46,/,8,34,23
COc1ccc(-c2c(NCCc3ccccc3)c(=O)c2=O)cc1,15,23,-23,-1,-15,/
COC(=O)C1=C(C)N(c2ccccc2)C(=S)NC1c1ccccc1C(F)(F)F (stereo not drawn),50*,36,11,4,37,16
Clc1ccc(CN=C2Nc3ccccc3CS2)cc1,41*,36,34,22,36,32*
O=C1c2ccccc2C(=O)N1CC1c2ccccc2CCN1S(=O)(=O)c1cnc[nH]1 (stereo not drawn),7,-3,3,12,11,/
CC(C)CCN1C(=O)c2ccc(C(=O)Nc3ccccn3)cc2C1=O,9,9,-2,25,-1,/
O=C(Nc1ccc(Oc2ccc3ccccc3c2)cc1)c1ccco1,43*,34,-14,0,26,36*
CN(Cc1ccccc1F)C(=O)CN1CCN(S(=O)(=O)c2ccc3c(c2)OCCCO3)CC1,10,28,6,14,16,/
CCCn1c(N)c(Sc2ccccc2[N+](=O)[O-])c(=O)n(CCC)c1=O,-10,19,22,8,12,/
COc1ccc(NC(=O)N2CCN(c3nc(-c4cccc(OC)c4)cs3)CC2)cc1,40*,25,-9,19,21,29*
CCN(CC)c1ccc(C(=S)NC2CCCCC2)cc1,46*,24,-1,42,32,28
O=C(Nc1ccc(S(=O)(=O)N2CCCCC2)cc1)c1ccccc1Cl,45*,26,/,26,37,39*
Nc1nnc(SCCCC(=O)c2ccc(Br)cc2)s1,40*,6,10,9,11,-2
Cc1ccc(C(=O)Nc2scc(-c3ccccc3)c2C(=O)O)o1,18,5,/,-7,6,/
O=C(Cc1ccc([N+](=O)[O-])cc1)N1CCCCCC1,-3,10,10,-3,1,/
COc1ccccc1/C=C/C=N/NC(=O)CC1C(=O)NN=C1C (stereo not drawn),-43,-10,-1,-1,-95,/
Cc1cc(C)nc(SCC(=O)Nc2sc3c(c2C#N)CCC(C)C3)n1 (stereo not drawn),-17,-18,-16,7,-2,/
CC1CN(c2ccc([N+](=O)[O-])nc2)CC(C)O1 (stereo not drawn),-1,8,12,23,12,/
Cc1cc(NCCCN2CCOCC2)n2ncc(-c3ccc(Cl)cc3)c2n1,-26,38,/,31,1,/
O=C(/C=C/c1cccc(F)c1)Nc1ccc(S(=O)(=O)N2CCOCC2)cc1,68*,24,-6,16,11,45*
Cc1ccc2c(c1)Cc1nc3ccccc3nc1-2,46*,42,-64,26,19,51*
O=c1oc2c3c4c(cc2c2c1CCC2)OCCN4CCC3,41*,39,-18,6,34,2
CC(=O)Nc1ccc(S(=O)(=O)Nc2cccc(-c3nc4ccccc4o3)c2)cc1,28,-2,11,6,28,/
CCn1c(-c2cc(-c3ccc(C)cc3)nc3ccccc23)n[nH]c1=S,42*,49,-26,40,33,41*
SMILES,TIM10 inh,tim23-1 inh,PfHsp90 set2,NALP3 yeast inh,tim10-1 inh,TIM10 conf
Cc1cccc(Nc2nnc(SC3CCOC3=O)s2)c1C (stereo not drawn),4,8,20,0,8,/
O=C(COC(=O)c1ccc([N+](=O)[O-])o1)NCc1ccccc1,-216,-57,1,11,-199,/
O=C1OC(c2ccccc2)=C/C1=C/c1cccs1,46*,43,0,1,12,-35
COc1ccc(CN2CCC(Oc3cc(C(=O)NC4CC4)ccc3OC)CC2)c(O)c1,83*,0,2,-6,-10,0
CNc1ccc(Br)cc(C(=O)/C=C/c2cccc(Cl)c2Cl)c1=O,/,/,22,/,/,/
CCN(CC)CCNC(=O)CCc1c(C)nc2c(c(C)nn2-c2ccc(C)c(C)c2)c1C,-14,19,11,20,17,/
Fc1cccc(/C=N/n2c(C3CCCCC3)n[nH]c2=S)c1,44*,26,-21,29,26,37*
O=C(CCNS(=O)(=O)c1ccc(OC(F)(F)F)cc1)N1CCN(S(=O)(=O)c2cccc(F)c2)CC1,-2,4,/,16,0,/
CN1c2ccccc2Oc2nnc(Cl)cc21,48*,43,7,8,30,50*
CC(C)CC(=O)NC(=S)Nc1ccc(NC(=O)c2ccco2)cc1,46*,40,30,1,15,-23
CCCC(CCC(=O)Nc1ccn(-c2ccccc2)n1)C(=O)O (stereo not drawn),-4,12,-21,-6,-2,/
CN(C)CCCNc1cc(C(C)(C)C)nc2c(-c3ccc(Cl)cc3)cnn12,55*,-17,27,5,-15,60*
CCCc1nn(C)c(C(=O)Nc2ccc(C)c(C)c2)c1Cl,-10,3,-12,16,0,/
O=C1CSC(c2ccccc2Br)N1c1ccc(Cl)cn1 (stereo not drawn),41*,49,/,-25,27,29
COc1ccc(OC)c2c1sc(=NC(=O)C(C)(C)C)n2C,15,19,3,-2,31,/
COc1ccc(/C(C)=N/NC(=S)NCCc2ccccc2)c(O)c1,43*,27,14,21,28,37*
COc1cccc(C2NC(=O)c3ccccc3O2)c1OCc1ccccc1F (stereo not drawn),43*,27,-81,1,27,27
Cc1cccc(NC(=S)NN(Cc2ccccc2)c2ccccc2)c1C,43*,16,-12,8,30,-21
Cc1ccc(S(=O)(=O)n2nc(OC(=O)c3ccccc3F)cc2N)cc1,46*,43,-19,-5,14,48*
COc1ccc(S(=O)(=O)NC2CCc3ccccc32)cc1OC (stereo not drawn),21,14,0,13,8,/
O=[N+]([O-])c1ccccc1S(=O)(=O)N1CCN(c2ccccn2)CC1,0,18,-9,27,3,/
O=C(Nc1cccc(S(=O)(=O)N2CCCC2)c1)c1ccco1,3,23,17,-12,14,/
c1ccc2[nH]c(NC3=NCCC3)nc2c1,41*,1,9,5,17,-26
CSc1nnc(-c2ccccc2)o1,-7,11,6,-8,-26,/
CCCCOc1c(Br)cc(/C=C2\N=C(C)OC2=O)cc1OCC,49*,47,15,-5,37,19
O=C(OCc1cccc(C(F)(F)F)c1)c1ccc[nH]c1=O,-14,-7,11,13,-11,/
